Assay outcomes as filed in PubChem.
Only some compounds are listed: those with a hit (about 21% of all), similar ones and a draw of the others.
Pf growth 96h: P. falciparum growth inhibition at 96 hours; P. falciparum luciferase reporter growth, 96 h; 320,000 tested, 6.9% active; Potency, µM (titrated, usually from 28.7 µM), for inactives: at the highest dose activity change, negative = inhibition, hits mostly inhibitors; AID 504834; active = well fitted inhibition curve with a large enough effect; inconclusive = small, poorly fitted or top-dose-only effect, or another doubt; inactive = no such curve, though single readings can be large or run the other way; also: potency is read from the fitted curve at half-maximal effect; % is scaled to controls: 0 for no effect and ±100 for the full control effect
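Compounds incubated with erythrocytes infected by luciferase-expressing P. falciparum (2% hematocrit, 0.05% parasitemia final) for 96 hours, 37 C in 5% CO2. Growth inhibition scored as decreased luciferase luminescence.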
Shiga inhibitor: blocks Shiga toxin action in Vero cells; 290,000 tested, 9.2% active; AID 2315; Vero cells, Shiga toxin protein synthesis inhibition reporter; inhibition, % at 38.7 µM; in the data active = inhibition mostly above about 28%, no sharp cut-off; inactive = mostly below about 43%; also: 0% is about no effect
NS1 function inh: blocks influenza NS1 protein function | Potency, µM (top dose mostly 46.1 µM), for the others: top-dose activity, positive = more growth | 270,000 tested, 0.4% active; also: potency is read from the fitted curve at half-maximal effect; actives are rising curves; nearly all actives have a fitted effect of over 50% in size
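Recovery from NS1-induced slow growth read by OD600 in budding yeast switched to galactose assay medium (pH 6.0, -URA) at 1:100 dilution. Compound 23 nl per well; the matching strain lacking NS1 serves as control.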
Pf growth 48h: inhibits P. falciparum growth in the first generation, 48 h; P. falciparum luciferase growth in erythrocytes, 48 h; Potency, µM (doses to about 28.7 µM), inactives show top-dose activity change, negative = inhibition, usual class: inhibitors; 310,000 tested, 5.9% active; active = well fitted inhibition curve with a large enough effect; inconclusive = small, poorly fitted or top-dose-only effect, or another doubt; inactive = no such curve, though single readings can be large or run the other way; also: potency is read from the fitted curve at half-maximal effect; % is scaled to controls: 0 for no effect and ±100 for the full control effect
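Luciferase-expressing P. falciparum in infected erythrocytes (2% hematocrit, 0.1% parasitemia final) in RPMI 1640/0.5% Albumax were exposed to compound for 48 hours at 37 C, 5% CO2; growth read as luminescence.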
Cycloheximide cs: counter-screen for Shiga toxin inhibitors: cycloheximide protein synthesis inhibition. cell reporter, cycloheximide protein synthesis inhibition counterscreen. max response, %. 300,000 tested, 12% active; in the data active = max response mostly above about 13%, no sharp cut-off; inactive = mostly below about 14%; also: read at 38.3 µM for the half of the compounds with a filed dose; 0% is about no effect
SARS PLpro yeast: inhibitors of SARS-CoV papain-like protease in yeast; Potency, µM (highest dose often 32.9 µM), without a hit: top-dose activity, positive = growth rescue, most hits filed as activators; 330,000 tested, 0.19% active; S. cerevisiae expressing SARS-CoV PLpro, growth rescue; also: potency is read from the fitted curve at half-maximal effect; 0% is about no effect; nearly all actives have a fitted effect of over 55% in size
* hit, by the source's call; i = inactive; ? = inconclusive; nt = no result shown; [ ] = remark or other dose. Unless noted, calls follow the shape of the full dose curve.

SMILES | Pf growth 96h | Shiga inhibitor | NS1 function inh | Pf growth 48h | Cycloheximide cs | SARS PLpro yeast
COC(=O)C1=C(C)N(Cc2ccccc2)C(=NCC(C)C)N[C@H]1c1cccc(F)c1 | ? | 1 | -8% | 13µM* | -4 | -3%
O=C(Nc1nnc(C2=COCCO2)o1)c1ccc(S(=O)(=O)N2CCCCC2)cc1 | -11% | -6 | nt | -15% | -1 | 6%
CNS(=O)(=O)c1cccc(C(=O)OCC(=O)Nc2ccc(-c3nc4ccc(C)cc4s3)cc2)c1 | 96% | 94* | 2% | 116% | 45* | 0%
CC(=O)Nc1sc2c(c1C#N)CC(C)(C)NC2(C)C | nt | -13 | 6% | 9% | 5 | 2%
CCCN(CCC)c1cc(Cl)nc(N)n1 | 4% | -3 | nt | -3% | -6 | -3%
O=C(Nc1nccs1)c1ccc(-c2ccc(Cl)cc2)o1 | 1% | 94* | 1% | ? | 51* | 1%
CCN(CC)CCCCN1c2ccccc2Oc2ccc(Cl)cc21 | nt | -13 | nt | nt | -11 | nt
Brc1ccc(-c2nnc(Cc3ccccc3)o2)cc1 | 116% | 81* | -35% | 139% | 58* | 2%
CC(Sc1nnc(-c2ccco2)n1C)C(=O)N1C(C)CCCC1C (stereo unspecified) | -2% | -5 | 0% | ? | -2 | ?
CCCCOc1ccc(-c2nnn(CC(=O)NCc3ccco3)n2)cc1 | 0% | 69* | -5% | 48% | 31* | -3%
CCCCCCC(=O)N1C/C=C\C(c2ccc(OC)cc2)N(Cc2ccc(F)cc2)C(=O)C1Cc1ccccc1 (stereo unspecified) | nt | 17 | nt | nt | 12 | nt
CCCCCCCCCCCC[N+](C)(C)CCOc1ccccc1 | 2.4µM* | nt | nt | 4.3µM* | nt | nt
COc1cccc(C2=CC(c3ccc(OC)c(OC)c3)NC(=S)N2)c1 (stereo unspecified) | ? | 11 | 5% | 10µM* | 0 | -2%
O=C(NCC1(c2ccccc2)CCCC1)c1ccco1 | 35% | -15 | -2% | -15% | 4 | -1%
NS(=O)(=O)c1ccc(NC(=O)c2ccc(S(=O)(=O)N3CCc4ccccc43)cc2)cc1 | ? | 3 | -5% | -31% | 7 | 2%
CCOC(=O)[C@H]1[C@H]2COc3ccc(Cl)cc3[C@@H]2N2C(=O)c3cc(Cl)ccc3NC(=O)[C@@]12C | 10µM* | nt | nt | ? | nt | -4%
COC(=O)N1C(=O)[C@@](CC(C)C)(c2ccccc2)N1C(=O)OC | 75% | 17 | 0% | 27% | 16* | 4%
COCCCNC(=O)c1ccc(CS(=O)(=O)c2ccc(OC)cc2)o1 | 10µM* | 4 | -13% | 18% | 0 | 1%
CCOc1ncccc1C(=O)OCC(=O)Nc1c(C)cc(C)cc1C | nt | 41 | -4% | 7% | -2 | -4%
O=C(NCc1ccccc1Cl)C1CCN(S(=O)(=O)c2ccc(N3CCCC3=O)cc2)CC1 | 9.3µM* | -5 | 0% | ? | -3 | 2%
Cc1noc(NS(=O)(=O)c2ccc(N/C=C\C(=O)c3ccc(Br)cc3)cc2)c1C | 52% | 58* | -82% | 20% | 19* | -4%
COc1ccc(-n2c(CCc3ccccc3)nnc2SCC(=O)c2ccc(Cl)cc2)cc1 | ? | 10 | ? | 13µM* | 3 | 4%
CCOC(=O)N1CCN(Cc2nnc(-c3cccc(Br)c3)o2)CC1 | 20% | 14 | -6% | 3% | -2 | -2%
COc1cc(CCC(=O)OCC(=O)NCCc2ccc(S(N)(=O)=O)cc2)cc(OC)c1OC | nt | nt | nt | nt | nt | -4%
COc1cccc(/C=N/NC(=O)CNC(=O)c2cccs2)c1O | 35% | 46* | -11% | -10% | 31* | 1%
SMILES | Pf growth 96h | Shiga inhibitor | NS1 function inh | Pf growth 48h | Cycloheximide cs | SARS PLpro yeast
O=C(Nc1ccccc1Cl)OC1CN2CCC1CC2 (stereo unspecified) | 14% | 8 | 3% | ? | 12 | -1%
COc1ccc(Cc2c(O)nc(SCC(=O)c3ccc(OC)cc3)[nH]c2=O)cc1 | -62%[1.15 µM] | -11 | -2% | 4% | -10 | 0%
COc1ccc(/C=N/Nc2snc(SC)c2C#N)cc1OC | 90% | 98* | -11% | 4.1µM* | 35* | -7%
CCOc1ccc(C(C)=O)cc1COC(=O)CCc1cc(OC)c(OC)c(OC)c1 | 8.3µM* | 1 | -15% | ? | -3 | 3%
CCOc1cc2sc(N3CCC(C(=O)Nc4ccc(C)cc4)CC3)nc2cc1Br | nt | 149* | nt | nt | 55* | nt
CCOc1ccc(-c2nnn(CC(=O)NCc3ccco3)n2)cc1OCC | i | -1 | 16% | -28% | -2 | 14%
Cc1cc(C(=O)N/N=C/c2cc(Br)cc(Br)c2OC(=O)c2cccc(F)c2)n[nH]1 | ? | -13 | nt | 12µM* | 1 | 28%
CN(C)CCNC(=O)c1cc2ccccc2oc1=O | ? | -3 | -10% | -3% | -3 | -5%
Cc1ccc(C(=O)NCC(=O)N(C)Cc2ccc(Cl)cc2Cl)s1 | ? | nt | nt | ? | nt | -2%
CC1(C)C2CCC1(C)C(NC(=O)CCN1CCCCC1)C2 (stereo unspecified) | 0.093µM* | -10 | 3% | 5% | 1 | 2%
CN=C(Nc1cccc(Cl)c1)SC1CC(=O)N(c2ccc(OC)cc2)C1=O (stereo unspecified) | 65% | -12 | -3% | ? | -1 | -1%
COCCN(C(=O)c1cc2c(s1)CCC2)c1c(N)n(CC(C)C)c(=O)[nH]c1=O | -22% | nt | nt | -8% | nt | -1%
CCOc1ccc(CCNC(=O)c2sc3nc4n(c(=O)c3c2C)CCC4)cc1 | ? | -11 | 5% | -9% | 7 | -5%
COc1ccccc1C(C)NC(=O)c1ccc(C)o1 (stereo unspecified) | 13µM* | -16 | 0% | nt | -2 | 0%
CCC(=O)Nc1cnc(NC(=O)c2cccc(F)c2)cc1C | 195% | 66 | -5% | 421% | 18 | -23%
c1ccc2cc(CN3CCOCC3)ccc2c1 | 7% | 8 | 8% | 5% | 2 | nt
Cc1ccc(COC(=O)CCN=C2NS(=O)(=O)c3ccccc32)cc1 | -23% | nt | nt | ? | nt | -2%
COc1ccc(S(=O)(=O)NCC2CCCN(C(=O)CSC)C2)cc1 (stereo unspecified) | ? | -5 | 9% | -1% | -2 | 0%
